{
  "source": "PubChem BioAssay (NCATS)",
  "key": {"[1]": {"assay": "P-glycoprotein substrates identified in KB-8-5-11 adenocarcinoma cell line, qHTS therapeutic library screen (AID 1346987); also: nearly all actives have a fitted effect of over 65% in size; also: potency is read from the fitted curve at half-maximal effect", "method_in_brief": "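KB-8-5-11: colchicine-selected sub-line of KB-3-1 over-expressing P-gp; assay medium lacked colchicine. 72 h drug exposure at 37 degree C, CellTiter-Glo.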"}, "[2]": {"biological_target": "Glutathione peroxidase 1 (Homo sapiens) (UniProt P07203)", "sequence (P07203 whole entry, looked up)": "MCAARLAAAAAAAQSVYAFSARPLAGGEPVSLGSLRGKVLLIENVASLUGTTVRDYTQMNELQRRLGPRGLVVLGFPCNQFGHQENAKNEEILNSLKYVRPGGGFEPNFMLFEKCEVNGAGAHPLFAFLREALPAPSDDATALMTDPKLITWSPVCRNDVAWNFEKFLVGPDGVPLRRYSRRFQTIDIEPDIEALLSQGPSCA", "assay": "Primary qHTS Assay for Inhibitors of Recombinant Selenoprotein Glutathione Peroxidase 1 (GPX1) (AID 1845191); also: nearly all actives have a fitted effect of over 65% in size", "method_in_brief": "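GR-coupled assay: compounds preincubated 30 min at room temperature with GPX1, then reaction started with CHP; final 10 nM GPX1, 1 mM GSH, 0.5 mM CHP, 0.5 mM NADPH, 100 nM GR, 0.01% BSA, pH 7.5 Tris buffer. NADPH fluorescence (340/450 nm) read at 0 and 15 min.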"}, "[3]": {"assay": "Primary qHTS for inhibitors of nuclear receptor binding SET domain protein 2 (NSD2) in an isogenic RCH-ACV NSD2 p.E1099K mutant (9B) (AID 1645876); also: potency is read from the fitted curve at half-maximal effect; nearly all actives have a fitted effect of over 70% in size"}, "[4]": {"assay": "Primary qHTS for inhibitors of nuclear receptor binding SET domain protein 2 (NSD2) in an RCH-ACV wild type WT cells (2C) (AID 1645877); also: potency is read from the fitted curve at half-maximal effect; nearly all actives have a fitted effect of over 70% in size"}, "[5]": {"assay": "qHTS drug screen for cell cycle checkpoint inhibitors in PARPi-resistant BRCA-mutant ovarian cancer cell lines. (AID 1963452; calls by dose curve)", "conditions": "PEO1/OlaR viability, CellTiter-Glo luminescence, 96 h, stronger effect = lower value", "method_in_brief": "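PEO1, PEO4 and PEO1/OlaR ovarian cancer cells, 600 per well, exposed 96 h at 37C to a dilution series. Viability read by CellTiter-Glo luminescence, normalized to DMSO and empty wells; activity summarized as Z-AUC.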"}},
  "note": "Records with an inconclusive call do not appear. The source made the active and inactive calls. Unless noted, calls follow the shape of the dose curve; as a rule, active = well fitted curve in the direction sought with a large enough effect; inconclusive = small, poorly fitted or top-dose-only effect, or another doubt; inactive = no such curve, though single readings can be large; an effect the other way counts as inactive or inconclusive.",
  "data": [
    {"smiles": "O=C(/C=C/c1cccnc1)c1ccncc1", "values": [
      {"measurement": "Potency", "setting": "[1]", "value": "inactive"},
      {"measurement": "Potency", "setting": "[2]", "value": "inactive"}
    ]},
    {"smiles": "NS(=O)(=O)c1ccc(N=Nc2c(O)[nH]c3ccc(Br)cc23)cc1", "values": [
      {"measurement": "Potency", "setting": "[1]", "value": "11.6 µM (active)"},
      {"measurement": "Potency", "setting": "[2]", "value": "inactive"}
    ]},
    {"smiles": "Cc1ccc(NC(=O)Nc2nnc(Sc3ncnc4cc(OCCCN5CCOCC5)ccc34)s2)cc1", "values": [
      {"measurement": "Potency", "setting": "[1]", "value": "inactive"},
      {"measurement": "Potency", "setting": "[3]", "value": "3.66 µM (active)"},
      {"measurement": "Potency", "setting": "[4]", "value": "5.17 µM (active)"},
      {"measurement": "Potency", "setting": "[2]", "value": "inactive"},
      {"measurement": "Z-AUC", "setting": "[5]", "value": "-0.628 (inactive)"},
      {"measurement": "Z-AUC", "setting": "[5]; measured here: PEO1 parental Z-AUC", "value": 0.369},
      {"measurement": "Z-AUC", "setting": "[5]; measured here: PEO4 Z-AUC", "value": 0.158}
    ]}
  ]
}
